Sm TGR block = inhibitors of Schistosoma mansoni thioredoxin glutathione reductase. Potency, µM (titrated, usually from 114 µM), without a hit: top-dose activity change, negative = inhibition, usual class: inhibitors. purified TGR, DTNB reduction, TNB absorbance 405 nm. 3% of 360,000 active. AID 485364. Q962Y6; note: potency is the fitted concentration of half-maximal effect; % is set by controls: 0 for no effect and ±100 for the full control effect; nearly all actives have a fitted effect of over 60% in size
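Kinetic colorimetric format: TGR-catalysed, NADPH-driven DTNB reduction monitored via TNB absorbance. Enzyme dispensed at 20 nM; compound exposure 15 min at room temperature before reaction start.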
Pf growth 48h = inhibits P. falciparum growth in the first generation, 48 h; P. falciparum luciferase growth in erythrocytes, 48 h; Potency, µM (series often up to 28.7 µM), for the others: at the highest dose activity change, negative = inhibition, hits mostly inhibitors; 5.9% of 310,000 active; note: potency is the fitted concentration of half-maximal effect; % is set by controls: 0 for no effect and ±100 for the full control effect
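Compounds are pin-transferred into medium, infected erythrocytes (2% hematocrit, 0.1% parasitemia final) are added, and plates sit one parasite generation at 37 C in 5% CO2. Detection reagent is then added and luminescence measured.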
Pf growth 96h = P. falciparum growth inhibition at 96 hour, primary screen for plastid delayed-death inhibitors. P. falciparum luciferase reporter growth, 96 h. Potency, µM (doses to about 28.7 µM), for inactives: top-dose activity change, negative = inhibition, usual class: inhibitors. 6.9% of 320,000 active; note: potency is the fitted concentration of half-maximal effect; % is set by controls: 0 for no effect and ±100 for the full control effect
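P. falciparum expressing integrated firefly luciferase, in erythrocytes at 2% hematocrit, 0.05% parasitemia, incubated with compounds 96 h at 37 C, 5% CO2. Growth inhibition read as loss of luminescence; two-generation exposure targets delayed-death apicoplast inhibitors.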
SARS PLP yeast = inhibitors of SARS-CoV papain-like protease in yeast. S. cerevisiae expressing SARS-CoV PLpro, growth rescue. 0.19% of 330,000 active. Potency, µM (doses to about 32.9 µM), for the others: at the top dose activity, positive = growth rescue, most hits filed as activators. AID 485353; calls by dose curve; note: potency is the fitted concentration of half-maximal effect; 0% is about no effect; nearly all actives have a fitted effect of over 55% in size
HCV inhibitor = HCV inhibition; Huh7.5.1 HCVcc-Cre infection, luciferase reporter, 44 h; Potency, µM (highest dose often 41.8 µM), inactives show at the highest dose activity change, negative = inhibition, hits mostly inhibitors; 3.4% of 340,000 active; AID 651820; note: potency is the fitted concentration of half-maximal effect; % is set by controls: 0 for no effect and ±100 for the full control effect
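Cells seeded at 1,000/well and cultured 4 h, then compounds added followed by HCVcc-Cre virus (~0.5 moi). After 44 h further culture, luciferase substrate was added, plates held 15 min at room temperature, and luminescence read for 15 sec.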
HCMV inh = inhibitors of human cytomegalovirus; HFF cells, HCMV-luciferase reporter, 72 h; active compounds read low; activity change, negative = inhibition, % at 57.5 µM; 4.5% of 410,000 active; AID 1259415; in the data active = activity change below about -60%; inconclusive = no clear call, values can overlap the other calls; inactive = above about -39%; note: % is set by controls: 0 for no effect and ±100 for the full control effect
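Compounds were evaluated in HFFs infected with an HCMV luciferase reporter virus (MOI 1 PFU/cell). Luciferase in lysates collected 72 h post infection served as the replication measure.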
* = called active by the depositor; ? = inconclusive; · = not tested or not shown; [ ] = remark or other dose. An excerpt weighted towards active compounds, which were near 15% of everything screened. Unless noted, calls come from the whole dose curve; as a rule, active = well fitted curve in the direction sought with a large enough effect; inconclusive = small, poorly fitted or top-dose-only effect, or another doubt; inactive = no such curve, though single readings can be large; an effect the other way counts as inactive or inconclusive.

SMILES	Sm TGR block	Pf growth 48h	Pf growth 96h	SARS PLP yeast	HCV inhibitor	HCMV inh
CC(COc1ccc(/C=C/c2ccccc2)cc1)[N+](C)(C)C (centres undefined)	-20%	1.3µM*	0.93µM*	·	-22%	-96*
Cc1ccc(N=C2NC(=O)CC(C(=O)Nc3cc(C(F)(F)F)ccc3Cl)S2)cc1 (centres undefined)	10%	·	·	·	·	7
NC1=NC(c2ccccc2C(F)(F)F)N(c2ccc(F)c(Cl)c2)C(N)=N1 (centres undefined)	-6%	1.9µM*	9%	0%	-5%	?
CCOC(=O)C1CCN(c2nc3ccccc3nc2C(C#N)C(=O)NCCc2ccccc2)CC1 (centres undefined)	-4%	56%	9.3µM*	-49%	·	·
Cc1noc(C)c1CSc1nc2sc3c(c2c(=O)n1C)CCCC3	8%	·	1.7µM*	2%	?	?
CCCNS(=O)(=O)/C=C/c1ccccc1	-2%	18%	13%	-4%	21%	42
CC1CC(C)CN(S(=O)(=O)c2ccc(C(=O)N(c3ccccn3)C3CCCCC3)cc2)C1 (centres undefined)	9%	-8%	?	0%	-5%	-23
Cc1nn(Cc2c(Cl)cccc2Cl)c(C)c1NC(=O)c1sc2ccccc2c1Cl	0%	·	?	6%	?	-85*
CC(NC(=O)c1ccc(C(C)(C)C)cc1)C(c1cccs1)N1CCOCC1 (centres undefined)	2%	13µM*	12µM*	1%	-23%	9
COCCn1cnc2c1c(=O)n(CC(=O)OCC#N)c(=O)n2Cc1ccccc1	1%	?	?	0%	12%	-6
CN(C)S(=O)(=O)c1ccc(NC(=O)Cn2c(-c3ccccc3)noc2=O)cc1	-7%	·	4.7µM*	-4%	7%	-36
CC1CCCC(C)N1c1ccc(S(=O)(=O)N2CCOCC2)cc1Cl (centres undefined)	-1%	-19%	-2%	-22%	-2%	5
CC(=O)Nc1ccc(C(=O)COC(=O)C2CC2C)c(F)c1 (centres undefined)	5%	-23%	31%	1%	13µM*	2
CCCn1c(SCC(=O)NC(=O)NCc2ccco2)n[nH]c1=O	40µM*	18%	-12%	-6%	14%	·
NC(N)=N/N=C/c1ccccc1Cl	12%	12µM*	10µM*	0%	-11%	-14
Cc1cc(C)cc(NC(=O)/C=C/c2ccc([N+](=O)[O-])s2)c1	0%	?	?	5%	?	-92*
Cc1cccc(CNC(=O)c2ccc(-c3nc(CS(=O)(=O)c4ccccc4)c(C)o3)cc2)c1	?	·	·	·	·	-4
Cc1cc(-c2ccccc2)nc(SCC(=O)N2CCCC2)n1	12%	21%	-5%	1%	25µM*	?
Cc1c(CN2CCN(CC(C)(C)C)C(CCO)C2)[nH]c2ccccc12 (centres undefined)	?	?	?	-1%	?	82
CCOc1cccc2sc(N3CCN(C(=O)c4ccco4)CC3)nc12	?	·	·	·	·	12
Cc1cccc(N(Cc2cc3ccc(C)cc3[nH]c2=O)S(=O)(=O)c2ccccc2)c1	-1%	?	?	4%	?	?
Cc1ccc(S(=O)(=O)N2C3CCCCC3O[C@H]2CC(=O)c2cccc3ccccc23)cc1 (some centres undefined)	·	·	·	·	·	12
Cc1ccc2c(c1)-n1c(nc3cc(Cl)ccc3c1=O)C(CC(C)C)NC2=O (centres undefined)	·	·	·	5%	21%	12
CCOC(=O)Cc1cn(C(=O)OC(C)(C)C)c2ccccc12	-23%	?	?	0%	5%	4
Cc1[nH]n(-c2ccccc2)c(=O)c1/C=N/NC(=O)c1cccc(F)c1	2%	10µM*	-5%	8%	11µM*	-98*
SMILES	Sm TGR block	Pf growth 48h	Pf growth 96h	SARS PLP yeast	HCV inhibitor	HCMV inh
Cc1c(CCC(=O)NC2CC2)c(=O)oc2cc(O)ccc12	-25%	?	?	-10%	-92%	-26
Cc1cc(NC(=O)CSc2nnnn2-c2ccccc2C)no1	0%	?	?	-1%	3%	-113*
C=CCOC(=O)C(C#N)c1nc2ccccc2nc1N1CCN(Cc2ccccc2)CC1 (centres undefined)	-10%	?	-21%	21%	-13%	-4
O=C(NCC1CCCO1)C1CCN(C2CCN(CCCC3CCCC3)CC2)CC1 (centres undefined)	-32%	?	?	0%	10µM*	5
Nc1nc(NC(=O)CCCC(=O)O)nn1-c1ccccc1	4%	-7%	20%[5.75 µM]	28%	12%	-5
CCOC(=O)c1ccc(NC(=O)C(=O)NCCc2ccc(OC)cc2)cc1	-4%	52%	26%	-1%	-15%	27
COc1ccc(CN(C)CC(=O)Nc2cccc(S(=O)(=O)N(C)c3ccccc3)c2)c(OC)c1	2%	?	15µM*	-5%	?	-15
O=C(NCCC1=CCCCC1)c1ccc(Cl)c(S(=O)(=O)N2CCCCC2)c1	-20%	9.3µM*	5.9µM*	-6%	?	-81*
O=C(c1ccccc1)N1CN2CN(C(=O)c3ccccc3)CC([N+](=O)[O-])(C2)C1	-7%	?	0%	1%	1%	-5
O=C(Nc1ccc(F)cc1)C1C(c2ccccc2)C1(Cl)Cl (centres undefined)	7%	-10%	-1%	-76%	11%	-68*
CCOC(=O)N1CCN(C(=O)CSCC(=O)N=c2sc3ccccc3n2C)CC1	16µM*	-18%	?	·	7%	·
Cc1ccc(S(=O)(=O)Nc2ccc3nc(C)sc3c2)cc1	7%	?	47%	-6%	?	·
CCN(CC(=O)Nc1ccc2c(c1)OCCO2)C(=O)/C=C/c1ccc(F)cc1	-1%	41%	40%	-1%	-16%	30
COc1ccc(NC(=O)/C(Cl)=C(/Cl)S(=O)Cc2ccccc2Cl)cn1 (centres undefined)	0.089µM*	?	7.4µM*	-25%	2.8µM*	·
O=C(CN1CCCC1)N1CCCc2ccccc21	·	-9%	19µM*	1%	-1%	-25
O=C(Nc1cccc(Cl)c1)Nc1ccc(Br)cc1F	-8%	?	?	-3%	?	-69*

Screening data (PubChem)
